Data from publication PMC8769072, “Proteome‐scale mapping of binding sites in the unstructured regions of the human proteome” (Molecular Systems Biology, 2022).

B1: SH3BP4, Q9P0V3 (peptide)
chain: YSNNPFWNGVQTNPFL
B2: PCLO, Q9Y6V0 (peptide)
chain: SAVSSVVNKFNPFDLI
B3: PYGO2, Q9BRQ0 (peptide)
chain: NPFEDDFGAPKVGVAA
B4: ADD3, Q9UEY8 (peptide)
chain: TPPPPSMPHKERYFDR
B5: GRIN2B, Q13224 (peptide)
chain: YPDRVTQNPFIPTFGD
B6: EP400, Q96L91 (peptide)
chain: TPVAIATQLPPKVSAA
B7: KIAA1522, Q9P206 (peptide)
chain: PTLPPKGLAGPPASPG
B8: WNK4, Q96J92 (peptide)
chain: PLSPGNPFSPGTPISP
B9: SPATA31E1, Q6ZUB1 (peptide)
chain: PPEPLLPLKAPATQPH
B10: NUAK2, Q9H093 (peptide)
chain: IPASPGQAAPLLPKKG
B11: VPS37B, Q9H9H4 (peptide)
chain: PGLQAPPLPPRVGLPT
B12: SCIMP, Q6UWF3 (peptide)
chain: NVLNESPVQLPPLPPR
B13: GNG5, P63218 (peptide)
chain: PLLTGVSSSTNPFRPQ
B14: SPATA31E1, Q6ZUB1 (peptide)
chain: NPFWNVSTQPQQLPRP
B15: PHLDB1, Q86UU1 (peptide)
chain: PHSSPPPLPAKASRQL
B16: IVL, P07476 (peptide)
chain: VQDIQPALPTKGEVLL
B17: UBQLN1, Q9UMX0 (peptide)
chain: QIMENPFVQSMLSNPD
B18: ZNF516, Q92618 (peptide)
chain: APPLPPREPPSKAAQE
B19: FAM110B, Q8TC76 (peptide)
chain: LKAIPASSSAPPLPPK
B20: PPARGC1B, Q86YN6 (peptide)
chain: PSAPQLPPRDSPRALM
B21: IL31RA, Q8NI17 (peptide)
chain: ELPVSPEIPPRKSQYL
B22: FAM205A, Q6ZU69 (peptide)
chain: PQLLPKTSPQSAPPSS
B23: BCL11B, Q9C0K0 (peptide)
chain: LMNFLGDSNPFNLLRM
B24: ADNP, Q9H2P0 (peptide)
chain: ESVAYHAQNNPPVPPK
B25: UBQLN3, Q9H347 (peptide)
chain: VQEQFGGNPFATATTD
B26: C6orf132, Q5T0Z8 (peptide)
chain: MLGPAIPPKATPEPAI
B27: LMTK3, Q96Q04 (peptide)
chain: HANPSNPFYEALSTPS
B28: DTX1, Q86Y01 (peptide)
chain: GVPALPVKNLNGTGPV
B29: TPR, P12270 (peptide)
chain: DDTVEMPLPKKLKSVT
B30: NCF4, Q15080 (peptide)
chain: SSALAATLPTLPAKVY
B31: SLC25A3, Q00325 (peptide)
chain: NPFNTPHLQLVHDGLG
B32: KCNJ3, P48549 (peptide)
chain: ADLPPKLQKMAGGAAR
B33: NPM3, O75607 (peptide)
chain: VELAPILPAKKQGGRP
B34: ATXN1L, P0C7T5 (peptide)
chain: SQEALPPKKRDLPVTS
B35: CTTNBP2, Q8WZ74 (peptide)
chain: SSSPQLPPKPSIDLTV
B36: PRUNE2, Q8WUY3 (peptide)
chain: YTNPFSDNHQSPFLEG
B37: AGFG1, P52594 (peptide)
chain: AAGPSVASSTNPFQTN
B38: MTCL1, Q9Y4B5 (peptide)
chain: LMDISPFLPEKGLPST
B39: WDR59, Q6PJI9 (peptide)
chain: DSASSNPFALPNSVTP
B40: TNRC6A, Q8NDV7 (peptide)
chain: ELWKVPLPPKNITAPS
B41: DAB2IP, Q5VWQ8 (peptide)
chain: IEAKDLPAKKKYLAEL
B42: UBQLNL, Q8IYU4 (peptide)
chain: MQDPFGGNPFTALLAG
B43: NUMB, P49757 (peptide)
chain: TPSEADRWLEEVSKSV
B44: SH2B1, Q9NRF2 (peptide)
chain: SMELLPPELPPRIPIE
B45: MLLT10, P55197 (peptide)
chain: TQAPPLHTATTNPFLT
B46: BICRA, Q9NZM4 (peptide)
chain: TQPPPHLPTKLVIRHG
B47: WEE1, P30291 (peptide)
chain: NPFTPDSLLLHSSGQA
B48: AGFG1, P52594 (peptide)
chain: TPFGQVAAAGVSSNPF
B49: MYO9A, B2RTY4 (peptide)
chain: SSSAHLPPKDRPVTVF
B50: KIAA1549, Q9HCM3 (peptide)
chain: NPFLPSDSSKTSELHS
B51: SIM2, Q14190 (peptide)
chain: KPMLPAKFGQPQGSPA
B52: PLEKHM2, Q8IWE5 (peptide)
chain: NPFNEEPAETVSSSDT
B53: SLC1A1, P43005 (peptide)
chain: SSEVNIVNPFALESTI
B54: HDLBP, Q00341 (peptide)
chain: FPPLPEKAAALESAQE
B55: SATB1, Q01826 (peptide)
chain: GPRLPPRQPTVASPAE
B56: SNX30, Q5VWJ9 (peptide)
chain: PPLPEKFVVKGVVDRF
B57: PPFIA4, O75335 (peptide)
chain: FSMQEPMVPAKLGTQA
B58: IRS4, O14654 (peptide)
chain: NDNSEYVPMLPGKFLG
B59: EPN3, Q9H201 (peptide)
chain: NPFLTGLSAPSPTNPF
B60: EIF3G, O75821 (peptide)
chain: PLPPPKEVINGNIKTV
B61: WDR83, Q9BRX9 (peptide)
chain: PRPPELPQKRLKTLDA
B62: ZNF804A, Q7Z570 (peptide)
chain: NTQPPLPFKEAHVSGH

target: EPS15 121-215, P42566
Sequence (P42566 121-215): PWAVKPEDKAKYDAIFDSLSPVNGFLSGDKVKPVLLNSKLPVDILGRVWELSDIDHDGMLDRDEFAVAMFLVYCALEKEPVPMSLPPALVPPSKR

Selected by phage display, active:
B1 confidence 2
B2 confidence 3
B3 confidence 2
B5 confidence 3
B8 confidence 3
B13 confidence 3
B14 confidence 4
B17 confidence 3
B23 confidence 2
B25 confidence 4
B27 confidence 4
B31 confidence 2
B36 confidence 2
B37 confidence 3
B39 confidence 3
B42 confidence 3
B43 confidence 3
B45 confidence 4
B47 confidence 4
B48 confidence 3
B50 confidence 2
B52 confidence 2
B53 confidence 2
B59 confidence 3

target: CRK 124-198, P46108
Sequence (P46108 124-198): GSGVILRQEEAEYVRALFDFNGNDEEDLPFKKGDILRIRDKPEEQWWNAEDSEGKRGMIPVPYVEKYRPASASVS

Selected by phage display, active:
B4 confidence 2
B6 confidence 2
B7 confidence 3
B9 confidence 2
B10 confidence 2
B11 confidence 4
B12 confidence 3
B15 confidence 3
B16 confidence 4
B18 confidence 2
B19 confidence 4
B20 confidence 2
B21 confidence 2
B22 confidence 4
B24 confidence 2
B26 confidence 3
B28 confidence 3
B29 confidence 2
B30 confidence 2
B32 confidence 4
B33 confidence 4
B34 confidence 3
B35 confidence 2
B38 confidence 3
B40 confidence 3
B41 confidence 2
B44 confidence 4
B46 confidence 3
B49 confidence 2
B51 confidence 2
B54 confidence 3
B55 confidence 2
B56 confidence 3
B57 confidence 3
B58 confidence 3
B60 confidence 3
B61 confidence 4
B62 confidence 4
